Experimental data taken from PubChem BioAssay AID777 (Sanford-Burnham Center for Chemical Genomics, 2007).
In all, about 96,000 compounds went through this assay and about 19,000 (20%) were called active. These entries were drawn from the full list. A number with no mark means an inactive call.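 Rule for the calls: active = blocking of liver enzyme CYP2C9 beyond about 50% at 5 µM (limit read from the data); inactive = the rest.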

Biological target: Cytochrome P450 2C9 (Homo sapiens) (UniProt P11712)
Sequence (P11712 whole entry, looked up): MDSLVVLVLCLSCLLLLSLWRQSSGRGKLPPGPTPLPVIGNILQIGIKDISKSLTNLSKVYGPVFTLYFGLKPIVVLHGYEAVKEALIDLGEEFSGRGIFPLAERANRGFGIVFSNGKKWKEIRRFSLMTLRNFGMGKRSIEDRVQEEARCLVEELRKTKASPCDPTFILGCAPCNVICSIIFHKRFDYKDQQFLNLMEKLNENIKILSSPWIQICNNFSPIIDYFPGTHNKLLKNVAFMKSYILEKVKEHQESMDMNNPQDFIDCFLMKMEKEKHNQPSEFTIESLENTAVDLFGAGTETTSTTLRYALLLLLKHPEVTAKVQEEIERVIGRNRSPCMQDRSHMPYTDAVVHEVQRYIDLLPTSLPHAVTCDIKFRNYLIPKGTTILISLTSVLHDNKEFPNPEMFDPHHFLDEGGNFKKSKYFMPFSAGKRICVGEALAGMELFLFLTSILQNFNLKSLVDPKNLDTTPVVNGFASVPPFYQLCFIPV
Assay: blockers of cytochrome P450 2C9 activity – biochemical, luminescence, ADME assay, primary screen (AID 777)
Settings: CYP2C9 Supersomes, luciferin-H conversion, at 5 µM, active compounds read high

Row | SMILES | inhibition
1 | O=C(CN1CCN(C2CCCCC2)CC1)Nc1ccccc1N1CCCCC1 | -1.6%
2 | Cc1ccc(C(c2nnnn2C(C)(C)C)N2CCc3ccccc3C2)cc1 (stereo not drawn) | -5.7%
3 | CN1CCN(CC(=O)Nc2sc3c(c2C#N)CCC(C(C)(C)C)C3)CC1 (stereo not drawn) | 33.8%
4 | O=C(Nc1ccccc1)N1CCN(Cc2ccccc2)CC1 | 14.6%
5 | O=C(Nc1cccc(NC(=O)N2CCN(c3ccccc3)CC2)c1)N1CCN(c2ccccc2)CC1 | 54% (active)
6 | CCOCCCN1C(=O)CN(C2CCCCC2)C(=O)C1c1ccc(OCC)c(OC)c1 (stereo not drawn) | 15.3%
7 | Cc1ccc(C(=O)Nc2ccc3c(c2)OCO3)cc1S(=O)(=O)N1CCCCC1 | 93.3% (active)
8 | CCNC(=O)c1c(O)c2cccc3c2n(c1=O)CC3 | 10.3%
9 | CCN(c1ccccc1)S(=O)(=O)c1ccc(N)cc1 | -137%
10 | CC(C)CCNC(=O)C1CCCN(S(=O)(=O)c2ccc(F)cc2)C1 (stereo not drawn) | -10.8%
11 | Cc1nc(SCC(=O)Nc2cc(C)on2)c2c3c(sc2n1)CCCC3 | -1.7%
12 | O=C(Nc1ccccc1Cl)O/N=C(/c1ccccc1)c1ccccn1 | 22.2%
13 | CCN=C1SC(CC(=O)Nc2ccc(C)cc2)C(=O)N1CC (stereo not drawn) | -8.7%
14 | CSc1nc(O)c(Cc2ccccc2)c(=O)[nH]1 | 7.9%
15 | CC(NC(=O)Nc1ccccc1)c1ccccc1 (stereo not drawn) | 7%
16 | COc1ccc(Nc2cc(=O)oc3ccccc23)cc1 | -27.6%
17 | CCOC(=O)c1cc(NC(=O)c2ccc(Cl)cc2)c(=O)oc1-c1ccccc1 | -22.2%
18 | COCCNC(=O)c1ccccc1-c1nc(-c2ccccc2Cl)no1 | 83.9% (active)
19 | Cc1noc(C)c1CSc1nc2cc(S(=O)(=O)N3CCOCC3)ccc2o1 | 54% (active)
20 | CCOC(=O)c1cnc(-c2ccccc2)nc1Oc1ccc(C)cc1 | 65.7% (active)
21 | O=C(c1cccnc1NCc1ccccc1)N1CCOCC1 | 4%
22 | c1ccc(-c2nnc3n2NC(c2ccc4c(c2)OCO4)S3)cc1 (stereo not drawn) | 21.6%
23 | COC(=O)c1ccccc1NC(=O)CN(Cc1ccccc1)S(C)(=O)=O | 27.6%
24 | CC(=O)c1sc2nc(SCC(=O)N3CCCCC3)[nH]c(=O)c2c1C | 95.6% (active)
25 | CC(C)Oc1ccc(Oc2ccc(C(F)(F)F)cn2)cc1 | 23.3%
26 | Fc1ccc(CNc2nc3ccccc3n3nnnc23)cc1 | 11.6%
27 | COc1ccc(C2CC(=O)n3c(nc4ccccc43)S2)cc1OC (stereo not drawn) | 14.4%
28 | CCOC(=O)c1cnc(SCc2nc(N)nc(Nc3ccc(OC)cc3)n2)nc1N | 40.5%
